Screening results as filed in PubChem BioAssay.
Only a selection was taken, and hits are over-represented in it overall.
Methyltransferases: Primary Screen for Target Class Profiling of Small Molecule Inhibitors of Methyltransferases | actives 3.9% (n = 25,000) | calls only at 40 µM | purified enzyme, MTase-Glo SAH luminescence; stronger effect = lower value; call rule not given here
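Each enzyme was reacted with SAM and its substrate, with compounds tested once at 40 uM; SAH formed was read by MTase-Glo luminescence.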
Large screens that a line does not name were inactive; ! = not active in a repeat.

COc1ccc(C2Oc3c(OC)cc(CCCO)cc3C2COC2OC(CO)C(O)C(O)C2O)cc1OC (stereo not drawn)	none
O=C(Cn1nc2n(CCc3ccccc3)c(=O)c3ccccc3n2c1=O)Nc1cc(F)ccc1F	none
CC(C)CNC(=O)c1ccc2c(=O)n(C(C)C)c3nn(Cc4ccccc4Cl)c(=O)n3c2c1	none
COc1ccccc1Nc1ncc2c(n1)CN(C(=O)c1ccnn1C)CCN2	none
COC(=O)C1=C(C)NC(C)=C(C(=O)OC)C1c1cccc(NC(=O)NCCCN2CCC(c3cccc(OC)c3)CC2)c1	Methyltransferases active!
C=CC(=O)Nc1cccc(CN2C(=O)N(c3c(Cl)c(OC)cc(OC)c3Cl)Cc3cnc(NCCCCN(CC)CC)nc32)c1	Methyltransferases active
CCCC1c2cccn2CCN1C(=O)Nc1ccccc1OC (stereo not drawn)	none
CCC(C)C(=O)O[C@H]1[C@@H](O[C@H]2O[C@H](CO)[C@@H](O)[C@H](O)[C@H]2O)O[C@H](CO)[C@@H](O)[C@@H]1O (stereo partly drawn)	none
COc1ncc(-c2ccc3nccc(-c4ccnnc4)c3c2)cc1NS(=O)(=O)c1ccc(F)cc1F	Methyltransferases active
Cc1coc2c1C(=O)C(=O)c1c-2ccc2c(C)cccc12	none
CC(NC(=O)c1cc2n(n1)CC(C)(C(=O)NC1CCCCC1)N(C)C2=O)c1ccccc1 (stereo not drawn)	none
CCC(C)C(=O)OC1CC(O)C23C4OCC5(C(O)CC2C1(C)C(O)O4)C3C(=O)C(O)C1(C)C(O)(c2ccoc2)CC2OC251 (stereo not drawn)	Methyltransferases active
O=C(Nc1ccnc(NC(=O)C2CC2)c1)c1c(Cl)cccc1Cl	none
CC(=O)N1CCN(NC(=O)c2ccc(F)cc2)CC1	none
COc1ccc(CCN2C(=O)c3cc4occc4n3CC2(C)C(=O)NC2CCC(C)CC2)c(OC)c1 (stereo not drawn)	none
CCCC1CN(Cc2ccc(OC)cc2)[S+](=O)([O-])c2cnccc2O1 (stereo not drawn)	none
c1nc(NC2CCCCCC2)c2cc(CNC[C@H]3CCCO3)sc2n1	none
COc1cc(C2Oc3c(OC)cc(/C=C/C(=O)OC[C@H]4O[C@@H](OC(C)(C)C(=O)O)[C@H](O)[C@@H](O)[C@@H]4O)cc3C2CO)ccc1O (stereo partly drawn)	Methyltransferases active
COCCCN1C(=O)c2cc3occc3n2CC1(C)C(=O)NC1CCCCC1 (stereo not drawn)	none
CN(C)CC[C@H](CSc1ccccc1)Nc1ccc(S(=O)(=O)NC(=O)c2ccc(N3CCN(Cc4ccccc4-c4ccc(Cl)cc4)CC3)cc2)cc1[N+](=O)[O-]	Methyltransferases active
COc1cc(CC(=O)O)ccc1O	none
CCOc1cccc(NC(=O)c2ccc(N3CCCC3)c(C(F)(F)F)c2)c1	none
O=C(CCc1nnc2n(Cc3ccc(F)cc3)c(=O)c3ccccc3n12)N1CCN(c2cccc(Cl)c2)CC1	none
CCN1c2cc(C(=O)Nc3cccc(F)c3)ccc2C(=O)N2CCCC21 (stereo not drawn)	none
CN1C(=O)c2cc3ccccc3n2CC1(C)C(=O)NCC(=O)NCc1ccccn1 (stereo not drawn)	none
COc1ccccc1NC(=O)Cn1c(=O)oc2cc(S(=O)(=O)N3CC(C)CC(C)C3)ccc21 (stereo not drawn)	none
CC1CCC(NC(=O)C2(C)Cn3c(cc4occc43)C(=O)N2Cc2ccc(Cl)cc2)CC1 (stereo not drawn)	none
CC1(C(=O)NC2CCCCCCC2)Cn2c(cc3sccc32)C(=O)N1CC1CCCO1 (stereo not drawn)	none
Cc1ccc(Nc2nc3c(S(=O)(=O)c4ccccc4)nnn3c3ccccc23)cc1	none
c1ccc(CCc2nc3nccc(-c4cccnc4)n3n2)cc1	none
C/C(=C\CC/C(C)=C/CC[C@]1(C)CCc2cc(O)cc(C)c2O1)CC/C=C(\C)C(=O)O	Methyltransferases active
Cc1ccc(CNC(=O)c2ncn3c2C(=O)N(C2CC2)C(C)(C(=O)NCc2cccc(C)c2)C3)cc1 (stereo not drawn)	none
CN1C(=O)c2cc(C(=O)NCCC3=CCCCC3)nn2CC1(C)C(=O)NCc1ccccc1 (stereo not drawn)	none
Cc1ccc(Cn2c(=O)c3ccccc3n3c(-c4ccc(Cl)cc4)nnc23)cc1	none
COc1cc2nc(N3CCC(N4CCCCC4)CC3)nc(NC3CCCCCC3)c2cc1OC	Methyltransferases active
COc1ccc(CCNC(=O)Cn2ccc3cc(S(=O)(=O)N4CCCCC4)ccc32)c(OC)c1	none
Cc1ccc(C)c(NC(=O)N2CCn3c(C)ccc3C2C(C)C)c1 (stereo not drawn)	none
